Records with an inconclusive call do not appear. Calls of active or inactive are those of the source. Unless noted, calls come from the whole dose curve; as a rule, active = well fitted curve in the direction sought with a large enough effect in the repeat runs; inconclusive = weak or mixed curves; inactive = no such curve, though single readings can be large; an effect the other way counts as inactive or inconclusive.
Tests used:
[1] = qHTS assay for small molecules that induce genotoxicity in human embryonic kidney cells expressing luciferase-tagged ATAD5 - cell viability (AID 651634; calls by dose curve; note: nearly all actives have a fitted effect of over 25% in size; note: potency is the fitted concentration of half-maximal effect)
In short: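 HEK293T cells carrying luciferase-tagged ATAD5, 2,000 cells/well, exposed to compound for 15.5 hr at 37C. Viability read as live-cell protease activity by CellTiter-Fluor fluorescence after 30 min at 37C.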

[2] = qHTS assay for small molecule disruptors of the mitochondrial membrane potential - cell viability (AID 720634; calls by dose curve; note: nearly all actives have a fitted effect of over 20% in size; note: potency is the fitted concentration of half-maximal effect)
In short: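 HepG2 cells, 2,000 per well, attached overnight, then treated 1 hr at 37 C, 5% CO2. Viability read as ATP by CellTiter-Glo luminescence after 30 min at room temperature. Read in the same wells as the m-MPI membrane-potential dye assay.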

[3] = qHTS assay to test for compound auto fluorescence at 590 nm (red) in HepG2 cells (AID 720674)
In short: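 Fluorescence at 590 nm emission following 540 nm excitation was recorded from HepG2 wells one hour after compound transfer, with DMSO-only wells as vehicle and Rose Bengal sodium equivalency as the scale.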

[4] = qHTS assay to test for compound auto fluorescence at 535 nm (green) in HepG2 cells (AID 720675)
[5] = qHTS assay to test for compound auto fluorescence at 460 nm (blue) in HEK293 cells (AID 720678)
In short: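 HEK293, 2,000 cells/well, 10% dialyzed FBS; attach 4-5 hr 37C; pin compound or DMSO; o/n 37C/5% CO2; fluorescence 405/460 nm; triamterene-equivalent units.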

[6] = qHTS assay to test for compound auto fluorescence at 590 nm (red) in HEK293 cells (AID 720679)
In short: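 Intensity at 540nm excitation and 590nm emission is reported as Rose Bengal sodium-equivalent autofluorescence. Measurements followed overnight exposure (37C, 5% CO2) of HEK293 cells, 2,000 per well, to 23 nL compound.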

[7] = qHTS assay to test for compound auto fluorescence at 535 nm (green) in HEK293 cells (AID 720680)
[8] = qHTS assay to test for compound auto fluorescence at 460 nm (blue) in HEK293 cell free culture (AID 720681)
In short: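 Compounds were added to cell-free DMEM with 10% FBS and fluorescence read directly. The blue channel used 405 nm excitation and 460 nm emission, with triamterene as the reference fluorophore.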

[9] = qHTS assay to test for compound auto fluorescence at 535 nm (green) in HEK293 cell free culture (AID 720682)
In short: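 Intrinsic compound fluorescence is measured in culture medium containing 10% FBS, with excitation at 485 nm and detection at 535 nm, referenced to fluorescein.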

[10] = qHTS assay to test for compound auto fluorescence at 590 nm (red) in HEK293 cell free culture (AID 720683)
In short: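 Cell-free wells of DMEM with 10% FBS received compound, and intrinsic fluorescence was read at excitation/emission 540/590 nm. Values expressed as equivalence to Rose Bengal sodium.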

[11] = qHTS assay to test for compound auto fluorescence at 590 nm (red) in HepG2 cell free culture (AID 720684)
In short: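 Compound was pinned into wells holding MEM with 10% FBS and no cells, and red fluorescence was read at Ex/Em 540/590 nm. Signal is expressed as auto fluorescence equivalency relative to Rose Bengal sodium.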

[12] = qHTS assay to test for compound auto fluorescence at 460 nm (blue) in HepG2 cell free culture (AID 720685)
In short: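 Compound (23 nL) or DMSO pinned into cell-free MEM with 10% FBS; blue fluorescence read at 405/460 nm excitation/emission, expressed as auto-fluorescence equivalency to triamterene.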

[13] = qHTS assay to test for compound auto fluorescence at 535 nm (green) in HepG2 cell free culture (AID 720686)
[14] = qHTS assay to test for compound auto fluorescence at 460 nm (blue) in HepG2 cells (AID 720687); note: potency is the fitted concentration of half-maximal effect
In short: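 HepG2 cells in MEM with 10% FBS, attached overnight at 37 C, were exposed to compound or DMSO for 1 hr at 37 C, 5% CO2. Blue fluorescence was read at 405/460 nm, with triamterene as reference fluorophore.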

[15] = target: Glucocorticoid receptor (Homo sapiens) (UniProt P04150); experiment: qHTS assay to identify small molecule agonists of the glucocorticoid receptor (GR) signaling pathway (AID 720691; active = well fitted activation curve with a large enough effect in the signal ratio in the repeat runs, not every such curve was filed as active; the % refers to the signal ratio); details: GR-bla HeLa, beta-lactamase reporter ratio, 18 h; activation: at 62.4 µM (top of the series)
Chain of Glucocorticoid receptor (Homo sapiens) (P04150 whole entry, looked up): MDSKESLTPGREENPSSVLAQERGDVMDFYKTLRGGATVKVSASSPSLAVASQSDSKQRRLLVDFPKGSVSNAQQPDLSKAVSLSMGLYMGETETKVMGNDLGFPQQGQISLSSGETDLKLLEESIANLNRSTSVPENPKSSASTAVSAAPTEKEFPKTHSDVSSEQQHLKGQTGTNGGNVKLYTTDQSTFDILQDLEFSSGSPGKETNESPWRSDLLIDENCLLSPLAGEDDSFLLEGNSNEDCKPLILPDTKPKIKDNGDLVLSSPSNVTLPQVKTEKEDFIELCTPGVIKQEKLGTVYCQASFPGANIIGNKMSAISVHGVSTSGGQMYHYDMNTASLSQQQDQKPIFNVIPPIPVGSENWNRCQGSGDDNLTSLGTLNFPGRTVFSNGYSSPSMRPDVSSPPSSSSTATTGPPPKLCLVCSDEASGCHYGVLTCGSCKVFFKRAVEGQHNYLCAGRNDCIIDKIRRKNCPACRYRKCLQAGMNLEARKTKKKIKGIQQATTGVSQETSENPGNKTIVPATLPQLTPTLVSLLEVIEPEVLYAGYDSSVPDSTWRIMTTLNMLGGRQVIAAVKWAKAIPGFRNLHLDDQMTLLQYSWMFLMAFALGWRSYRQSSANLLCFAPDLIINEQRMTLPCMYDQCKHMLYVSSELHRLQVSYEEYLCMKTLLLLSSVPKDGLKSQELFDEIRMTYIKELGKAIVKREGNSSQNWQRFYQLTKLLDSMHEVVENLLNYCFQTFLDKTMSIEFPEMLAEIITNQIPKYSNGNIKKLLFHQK
In short: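 GR-bla HeLa cells carrying a GRE-driven beta-lactamase reporter, exposed to compounds for 18 h at 37 C. Reporter activation read as fluorescence after 2 h with LiveBLAzer B/G FRET substrate at room temperature.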

[16] = target: Glucocorticoid receptor (Homo sapiens) (UniProt P04150); experiment: qHTS assay to identify small molecule antagonists of the glucocorticoid receptor (GR) signaling pathway (AID 720692; active = well fitted inhibition curve with a large enough effect in the signal ratio in the repeat runs, not every such curve was filed as active; the % refers to the signal ratio)
In short: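 GR-bla HeLa cells carrying a GRE-driven beta-lactamase reporter received compound after 4 h plating, then dexamethasone (5 nM final). After 18 h at 37C, the FRET substrate was loaded for 2 h at room temperature and fluorescence read.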

[17] = qHTS assay for small molecule agonists of the p53 signaling pathway - cell viability (AID 651633; calls by dose curve; note: nearly all actives have a fitted effect of over 30% in size; note: potency is the fitted concentration of half-maximal effect)
In short: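 p53RE-bla cells were treated with compound for 16 hours at 37 C. Cytotoxicity was then measured as CellTiter-Glo luminescence after 30 min at room temperature.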

[18] = qHTS assay for small molecule disruptors of the mitochondrial membrane potential (AID 720635); note: potency is the fitted concentration of half-maximal effect
In short: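 HepG2 cells exposed to compound 1 hr at 37C, then Mito-MPS dye 30 min. Ratio read of aggregate (540/590 nm) versus monomer (490/535 nm) fluorescence.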
% is set by controls: 0 for no effect and ±100 for the full control effect; tags give direction and shape of the fitted curve or compound fluorescence and quenching.

CCN(CCC#N)c1ccc(N=Nc2c(Cl)cc([N+](=O)[O-])cc2Cl)cc1
active: Potency [1] 54.5 µM | Potency [2] 19.3 µM
inactive: Potency [3] | Potency [4] | Potency [5] | Potency [6] | outcome [7] | Potency [8] | outcome [9] | Potency [10] | Potency [11] | Potency [12] | Potency [13] | Potency [14] | Potency [15] | Potency [16]

On1ccccc1=S
active: Potency [18] 0.762 µM
inactive: Potency [17] | Potency [2] | Potency [3] | Potency [4] | Potency [5] | Potency [6] | outcome [7] | Potency [8] | outcome [9] | Potency [10] | Potency [11] | Potency [12] | Potency [13] | Potency [14]

COc1cccc(N)c1
inactive: Potency [17] | Potency [2] | Potency [4] | outcome [7] | Potency [8] | outcome [9] | Potency [10] | Potency [11] | Potency [12] | Potency [13] | Potency [14]
active: Potency [1] 13.8 µM

CC1=C(/C=C/C(C)=C/C=C/C(C)=C/C=O)C(C)(C)CCC1
inactive: Potency [3] | Potency [4] | Potency [5] | Potency [6] | outcome [7] | Potency [8] | outcome [9] | Potency [10] | Potency [11] | Potency [12] | Potency [13] | Potency [14]
active: Potency [17] 43 µM | Potency [1] 60.8 µM | Potency [18] 15.3 µM

CO[Si](CCCNc1ccccc1)(OC)OC
inactive: Potency [17] | Potency [1] | Potency [2] | Potency [18] | Potency [3] | Potency [4] | Potency [6] | outcome [7] | Potency [8] | outcome [9] | Potency [10] | Potency [11] | Potency [12] | Potency [13] | Potency [14] | Potency [15] | Potency [16]

CC(C)(C)c1ccc(C(=O)CCCN2CCC(OC(c3ccccc3)c3ccccc3)CC2)cc1
inactive: Potency [1] | Potency [2] | Potency [4] | Potency [5] | Potency [6] | outcome [7] | Potency [8] | outcome [9] | Potency [10] | Potency [11] | Potency [12] | Potency [13] | Potency [14]
active: Potency [17] 21.1 µM

Cc1[nH]nc2c1N=C(c1ccccc1Cl)c1cc([N+](=O)[O-])ccc1N2
active: Potency [1] 30.6 µM | Potency [18] 3.06 µM
inactive: Potency [2] | Potency [3] | Potency [4] | Potency [5] | Potency [6] | outcome [7] | Potency [8] | outcome [9] | Potency [10] | Potency [11] | Potency [12] | Potency [13] | Potency [14]

Cc1cccc(CN2CCN(C(c3ccccc3)c3ccc(Cl)cc3)CC2)c1 (stereo not given)
inactive: Potency [1] | Potency [2] | Potency [18] | fluorescence, % of fluorescein control [4] 0.0228% [at 18.6 µM] | fluorescence, % of triamterene [5] 0.0825% [at 18.6 µM] | fluorescence, % of fluorescent control [6] 0.431% [at 18.6 µM] | fluorescence, % of fluorescein [7] 0.0512% [at 18.6 µM] | fluorescence, % of fluorescent control [8] -0.0116% [at 18.6 µM] | activity change [9] -0.0053% [at 18.6 µM] | fluorescence, % of fluorescent control [10] 0.0211% [at 18.6 µM] | fluorescence, % of Rose Bengal [11] 0.0634% [at 18.6 µM] | fluorescence, % of fluorescent control [12] -0.0261% [at 18.6 µM] | fluorescence, % of fluorescein control [13] -0.0169% [at 18.6 µM] | fluorescence, % of fluorescent control [14] -0.0938% [at 18.6 µM] | Potency [16]

O=C(O)c1c(Cl)cccc1Cl
inactive: Potency [17] | Potency [1] | Potency [2] | Potency [3] | Potency [4] | Potency [5] | outcome [7] | Potency [8] | outcome [9] | Potency [10] | Potency [11] | Potency [12] | Potency [13] | Potency [14]

CSc1ccc2c(c1)C(N1CCN(C)CC1)Cc1ccccc1S2 (stereo not given)
inactive: Potency [2] | Potency [3] | Potency [4] | Potency [6] | outcome [7] | Potency [8] | outcome [9] | Potency [10] | Potency [11] | Potency [12] | Potency [13] | Potency [14]

O=C(N/N=C/c1ccccc1O)c1ccncc1
active: Potency [17] 3.76 µM
inactive: Potency [2] | Potency [4] | Potency [5] | Potency [6] | outcome [7] | Potency [8] | outcome [9] | Potency [10] | Potency [11]

CN1CCC(Nc2ncc3ncnc(Nc4ccc(F)c(Cl)c4)c3n2)CC1
active: Potency [14] 12.6 µM [fluorescent]
inactive: Potency [17] | Potency [1] | Potency [2] | Potency [3] | Potency [4] | Potency [6] | outcome [7] | outcome [9] | Potency [10] | Potency [11]

CCOC(=O)O[C@H](C)OC(=O)c1ccc2c(c1)cc(C(=O)NC1CCN(C(C)C)CC1)n2Cc1cc(-c2ccc(Cl)s2)on1
active: Potency [17] 25.5 µM | Potency [1] 57.1 µM | Potency [18] 64.1 µM
inactive: Potency [3] | Potency [4] | Potency [5] | Potency [6] | outcome [7] | Potency [8] | outcome [9] | Potency [10] | Potency [11] | Potency [12] | Potency [14]

Cc1cc(O)c2ccccc2c1O
inactive: Potency [1] | Potency [2] | Potency [4] | Potency [5] | Potency [6] | outcome [7] | Potency [8] | outcome [9] | Potency [10] | Potency [11] | Potency [12] | Potency [13] | Potency [14]

O=[N+]([O-])c1cc(Cl)c(Cl)c(Cl)c1Cl
inactive: Potency [17] | Potency [1] | Potency [2] | Potency [3] | Potency [4] | Potency [5] | outcome [7] | Potency [8] | outcome [9] | Potency [10] | Potency [11] | Potency [12] | Potency [13] | Potency [14]

Oc1ccc(N=Nc2ccccc2)cc1
inactive: Potency [17] | Potency [3] | Potency [4] | Potency [5] | outcome [7] | Potency [8] | outcome [9] | Potency [10] | Potency [11] | Potency [12] | Potency [14]
active: Potency [2] 6.95 µM | Potency [18] 3.1 µM

Reference: PubChem BioAssay (Tox21)
